Hits are enriched below; roughly 2.5% of the tested compounds scored in any of these assays.
GRK2 aptamer HTS = blocks RNA aptamer binding to human GRK2; bead flow cytometry, FAM-aptamer displacement from GRK2; inhibition of aptamer binding, % at 10 µM; 0.59% of 330,000 active; AID 488847;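 active means inhibition of aptamer binding above 40%, roughly 3 SD of noise, on plates passing a quality check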;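 further: median bead fluorescence of bound FAM aptamer so fluorescent compounds give negative values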
MEKK2wt PB1 HTS = raises or lowers MEK5 binding to wildtype human MEKK2 PB1 domain; Q9Y2U5; bead flow cytometry, Alexa488-MEK5 binding to MEKK2 WT; actives lie on both sides; binding response (% of control), % at 10 µM; 1.1% of 290,000 active; AID 1531; in the data active means binding response below about 67% or above about 130%
MEKK2mut PB1 HTS = signal of MEK5 binding to mutant human MEKK2 PB1 domain; bead flow cytometry, Alexa488-MEK5 binding to MEKK2 mutant; AID 1530; 0.35% of 290,000 active; percent response, % at 10 µM; in the data active means percent response above about 24%, passing the limit was not always enough
MEKK3 PB1 HTS = MEKK3-MEK5 PB1 interaction, increase or decrease; Q99759; bead-based flow cytometry, Alexa488-MEK5 binding to MEKK3; actives lie on both sides; 0 = blocked by unlabeled MEK5, 100 = vehicle; AID 1529; 1.4% of 290,000 active; binding response (% of control), % at 10 µM;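 active means binding response more than 3 SD above or below the average of its plate-row segment, actives on both sides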;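 further: Alexa488 bead fluorescence after subtracting the streptavidin-only scavenger bead signal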
Target sequence (Q99759 whole entry, looked up): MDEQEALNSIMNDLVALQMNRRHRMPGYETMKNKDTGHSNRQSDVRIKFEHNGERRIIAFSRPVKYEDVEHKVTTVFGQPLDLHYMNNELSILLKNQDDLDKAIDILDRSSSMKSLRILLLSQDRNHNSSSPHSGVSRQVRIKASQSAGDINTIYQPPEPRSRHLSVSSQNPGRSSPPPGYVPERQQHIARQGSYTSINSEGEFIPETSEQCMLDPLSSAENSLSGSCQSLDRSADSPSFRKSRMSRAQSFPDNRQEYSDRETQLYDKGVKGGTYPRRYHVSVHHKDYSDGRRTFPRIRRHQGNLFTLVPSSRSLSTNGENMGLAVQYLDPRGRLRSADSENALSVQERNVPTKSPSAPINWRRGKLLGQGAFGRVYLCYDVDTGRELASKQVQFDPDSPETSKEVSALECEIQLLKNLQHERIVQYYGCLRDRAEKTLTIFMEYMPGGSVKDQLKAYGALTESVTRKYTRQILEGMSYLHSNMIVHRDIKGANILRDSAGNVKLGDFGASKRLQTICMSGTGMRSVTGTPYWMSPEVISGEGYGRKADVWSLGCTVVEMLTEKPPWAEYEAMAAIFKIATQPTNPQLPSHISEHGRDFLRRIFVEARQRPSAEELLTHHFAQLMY
MEKK2wt confirm = raises or lowers MEK5 binding to wildtype human MEKK2, retest; shares compounds with MEKK3 PB1 HTS; bead flow cytometry, Alexa488-MEK5 binding to MEKK2 WT; actives lie on both sides; binding response (% of control), % at 10 µM; 2.4% of 5,900 active; AID 1892; in the data active means binding response below about 16% or above about 210%; inactive means in between
MEKK2mut-MEK5 = signal of MEK5 binding to mutant human MEKK2, retest. percent response, % at 10 µM. AID 1893. bead flow cytometry, Alexa488-MEK5 binding to MEKK2 mutant. 2% of 5,900 active. shares compounds with MEKK3 PB1 HTS; in the data active means percent response mostly above about 71%, no sharp cut-off; inactive means mostly below about 38%;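 further: higher means compound restores mutant binding toward wildtype level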
MEKK3-MEK5 inh = MEKK3-MEK5 PB1 inhibition, single concentration confirmation; shares compounds with MEKK3 PB1 HTS; bead flow cytometry, Alexa488-MEK5 binding to MEKK3; active compounds read low; binding response (% of control), % at 10 µM; 1.8% of 5,900 active; AID 1894;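 active means binding response below 72% of control, or above a set upper limit, though filed actives all read lower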;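 further: 100% = DMSO only wells and 0% = binding blocked by excess unlabeled MEK5; lower values mean stronger disruption of MEK5 binding to MEKK3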
* marks the source's active call; other numbers are inactive results; . = no result given; [ ] = dose if it differs, or a comment.

SMILES | GRK2 aptamer HTS | MEKK2wt PB1 HTS | MEKK2mut PB1 HTS | MEKK3 PB1 HTS | MEKK2wt confirm | MEKK2mut-MEK5 | MEKK3-MEK5 inh
FC(F)(F)c1cc(N2CCNCC2)c2ccccc2n1 | 1.0 | 95.0 | -4.0 | 92.0 | . | . | .
CC12CCC(C(=O)NNc3ccc([N+](=O)[O-])cc3)(OC1=O)C2(C)C (stereo not drawn) | 0.0 | 129.0 | 29.0 | 132.0* | 103.0 | 4.0 | 104.0
CCn1c(SCC(=O)N2CCc3ccccc3C2)nc2c1c(=O)n(C)c(=O)n2C | 3.0 | 102.0 | 3.0 | 99.0 | . | . | .
CCOc1ccc(CN(C)C(C)C(=O)Nc2ccc([N+](=O)[O-])cc2Cl)cc1OC (stereo not drawn) | 0.0 | 98.0 | -2.0 | 139.0* | 103.0 | 3.0 | 100.0
N#CC1=C(S)N(c2ccccc2)C(c2ccc(-c3cccc(Cl)c3)o2)NC1=O (stereo not drawn) | 0.0 | 101.0 | 0.0 | 130.0* | 95.0 | -7.0 | 100.0
COC(=O)c1ccc(CNC(=O)c2sccc2-c2ccccc2)cc1 | 0.0 | 101.0 | 3.0 | 103.0 | . | . | .
O=C(NC1CCCCC1)C(c1cccs1)N(C(=O)c1ccco1)c1ccc2c(c1)OCCO2 (stereo not drawn) | 3.0 | 91.0 | 2.0 | 60.0*[inhibitor] | 90.0 | -3.0 | 96.0
C=CCn1c(SCC(=O)Nc2cc(C)on2)nnc1C1COc2ccccc2O1 (stereo not drawn) | 7.0 | 105.0 | -2.0 | 103.0 | . | . | .
NC(=O)c1ccc(NC(=O)COC(=O)C2(c3ccccc3F)CCCC2)cc1 | 0.0 | 88.0 | -2.0 | 73.0*[inhibitor] | 100.0 | 1.0 | 103.0
CC(C)(C)C1CCC(C(=O)OCC(=O)c2ccc[nH]2)CC1 (stereo not drawn) | 0.0 | 98.0 | -1.0 | 103.0 | . | . | .
COc1ccc(C2CC(=O)Oc3c(C(CCN4CCCCC4)c4ccc(N(C)C)cc4)c(OC)cc(OC)c32)cc1 (stereo not drawn) | . | 156.0* | 17.0 | 95.0 | 141.0 | 28.0 | 105.0
CN1C(=O)CSC1=NC12CC3CC(CC(C3)C1)C2 | 1.0 | 30.0*[inhibitor] | -17.0 | 20.0*[inhibitor] | 107.0 | 2.0 | 107.0
CCSC1=NC2(CCCCC2)Nc2sc3c(c21)CCCC3 | 0.0 | 2.0*[inhibitor] | -16.0 | 3.0*[inhibitor] | 97.0 | 1.0 | 97.0
O=C(CCC(=O)c1ccc(F)cc1)OC1CCOC1=O (stereo not drawn) | 3.0 | 103.0 | 1.0 | 102.0 | . | . | .
Cc1ccc(N2CC(C(=O)OCc3ccc([N+](=O)[O-])cc3)CC2=O)cc1 (stereo not drawn) | 0.0 | . | . | . | . | . | .
O=C(Nc1cccnc1Cl)c1cc2c(s1)-c1ccccc1OC2 | 2.0 | 96.0 | 0.0 | 98.0 | . | . | .
Cc1cc2ccccc2n1CCNC(=O)C(C)C | 0.0 | 93.0 | 0.0 | 106.0 | . | . | .
COc1ccc(NC(=O)CSc2ccc3c4c(cccc24)C(=O)c2ccccc2-3)cc1 | 0.0 | 56.0*[inhibitor] | -9.0 | 93.0 | 68.0 | -18.0 | 90.0
Cc1ccc(C(=O)CSc2ncnc3sc4c(c23)CCCC4)cc1 | 2.0 | -7.0*[inhibitor] | -22.0 | 0.0*[inhibitor] | 99.0 | -3.0 | 99.0
CCN(CC)CCN(C(=O)c1ccc(C(=O)c2ccccc2)cc1)c1nc2c(OC)cccc2s1 | 6.0 | 178.0* | 42.0* | 115.0 | 157.0 | 25.0 | 108.0
CC(C)[C@H](NC(N)=O)C(=O)NCCc1ccc(Cl)cc1 | 0.0 | 97.0 | -4.0 | 99.0 | . | . | .
CCCOc1ccc(NC(=O)CC2C(=O)N(CC)C(=S)N2CCNC(C)=O)cc1 (stereo not drawn) | 0.0 | 91.0 | -4.0 | 88.0 | . | . | .
COc1cc(NC(=O)c2ccno2)cc(C(=O)Nc2cccc(C(F)(F)F)c2)c1 | 3.0 | 98.0 | 2.0 | 108.0 | . | . | .
Cc1ccc(CNC(=O)C(=O)NCC2OCCN2C(=O)c2cccs2)cc1 (stereo not drawn) | 0.0 | 103.0 | 0.0 | 135.0* | 104.0 | 2.0 | 105.0
CN(C)CCC(=O)N1c2ccccc2Sc2ccc(C(F)(F)F)cc21 | 0.0 | 102.0 | 3.0 | 97.0 | . | . | .
SMILES | GRK2 aptamer HTS | MEKK2wt PB1 HTS | MEKK2mut PB1 HTS | MEKK3 PB1 HTS | MEKK2wt confirm | MEKK2mut-MEK5 | MEKK3-MEK5 inh
Cc1ccc(-n2cc(CN3CCC(CO)(Cc4ccccc4)CC3)cn2)cc1 | 0.0 | 107.0 | -2.0 | 89.0 | . | . | .
CCN1CCCC1CNC(=O)c1cc2c(-c3ccc(Cl)cc3)nn(C)c2s1 (stereo not drawn) | 0.0 | 210.0* | 29.0* | 112.0 | 167.0 | 31.0 | 101.0
CN(C)c1ccc(/C=N/NC(=O)c2ccco2)cc1 | 0.0 | 111.0 | 1.0 | 130.0* | 102.0 | 6.0 | 104.0
Cc1ccc(NC(=O)c2cc(S(=O)(=O)NCCC3=CCCCC3)ccc2F)cc1 | 1.0 | 109.0 | 0.0 | 128.0* | 98.0 | -6.0 | 104.0
CCOCc1nnc(NC(=O)c2c(OC)cccc2OC)s1 | 0.0 | 137.0* | 15.0 | 115.0 | 100.0 | -2.0 | 103.0
CCC[C@@H](CN[C@@H](CNC)C(C)C)NCCCCc1ccccc1 | 0.0 | 119.0 | -3.0 | 104.0 | . | . | .
CCn1c(SCC(=O)N=Nc2c(O)[nH]c3ccccc23)nnc1-c1ccc(C(C)(C)C)cc1 | 0.0 | 111.0 | 1.0 | 132.0* | 99.0 | -3.0 | 99.0
CCCOc1ccc(C(O)C(CN2CCOCC2)c2ccccc2)cc1 (stereo not drawn) | 1.0 | 97.0 | -3.0 | 97.0 | . | . | .
CC(C)Cc1ccc(/C(=N/O)C(=O)O)s1 | 0.0 | 104.0 | 12.0 | 104.0 | . | . | .
COc1ccc(NC(=O)N2CCCCC2)cc1 | 6.0 | 103.0 | 4.0 | 104.0 | . | . | .
CCOc1cc(N2CCOCC2)c(OCC)cc1NC(=O)CN1CCC(Cc2ccccc2)CC1 | 0.0 | 110.0 | 0.0 | 149.0* | 107.0 | 8.0 | 106.0
CCOC(=O)CC(NC(=O)c1ccccc1)c1ccc(OC)cc1 (stereo not drawn) | 0.0 | 88.0 | -1.0 | 78.0 | . | . | .
CC(C)NC(=O)C1CC=CCC1C(=O)O (stereo not drawn) | 0.0 | 107.0 | 0.0 | 134.0* | 101.0 | 9.0 | 103.0
Cc1ccc(NC(=O)c2cccc(S(=O)(=O)N3CCc4ccccc4C3)c2)nc1 | 3.0 | . | . | . | . | . | .
Cc1c(N(C)S(=O)(=O)c2cccc(C(=O)NCC3CCCO3)c2)c(=O)n(-c2ccccc2)n1C (stereo not drawn) | 1.0 | . | . | . | . | . | .
CCCCN(CCCNC(=O)c1ccc2nc(N3CCOCC3)sc2c1)Cc1ccccc1 | 0.0 | 158.0* | 20.0 | 105.0 | 167.0 | 37.0 | 109.0
O=C(CCSc1nc(-c2ccco2)cc(C(F)(F)F)n1)N1CCN(c2ccccn2)CC1 | 0.0 | 100.0 | -7.0 | 97.0 | . | . | .
Cc1cc(F)ccc1S(=O)(=O)Nc1ccccc1C(=O)Nc1ccccc1-c1nc2ccccc2[nH]1 | 0.0 | 122.0 | 1.0 | 134.0* | 109.0 | 0.0 | 99.0
CCOc1ccc(C2CC(=O)n3nc(C45CC6CC(CC(C6)C4)C5)nc3S2)cc1OC (stereo not drawn) | 0.0 | 106.0 | 6.0 | 104.0 | . | . | .
CCC(C)NCCCOc1c(C)cc(C)cc1Br (stereo not drawn) | 0.0 | 111.0 | 1.0 | 147.0* | 109.0 | 4.0 | 103.0
CCCn1c(SCC(=O)N2c3ccccc3Sc3ccccc32)nc2ccccc21 | 1.0 | 107.0 | 0.0 | 150.0* | 97.0 | -5.0 | 104.0
